From PubChem BioAssay (NCATS)
Inconclusive results are not listed. A call without a number means that no potency is given here. The source made the active and inactive calls. Calls come from the whole dose curve; as a rule, active = well fitted inhibition curve with a large enough effect; inconclusive = small, poorly fitted or top-dose-only effect; inactive = flat fitted curve, though single readings scatter.

tested on: MCC-26; experiment: qHTS assay to identify novel small-molecules to repurpose for Merkel cell carcinoma treatment (AID 1296009); conditions: MCC and control cell lines, CellTiter-Glo viability, 72 h; series mostly up to 46 µM; note: nearly all actives have a fitted effect of over 60% in size
How it was run: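 72 hr, 37 degree celsius; NPC 8-pt / MIPE 11-pt dose response; compound pinned in DMSO; CellTiter-Glo, 10 min RT, luminescence; normalized to no-cell and DMSO controls.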

Question: How did the Potency turn out when `O=c1c(O)c(-c2ccc(O)cc2O)oc2cc(O)cc(O)c12` was run?
Answer: inactive

Question: `S=c1nc[nH]c2nc[nH]c12` was tested. Which Potency did it give?
Answer: inactive

Question: Which Potency does the source give for `O=c1c(O)c(-c2cc(O)c(O)c(O)c2)oc2cc(O)cc(O)c12` here?
Answer: inactive

Question: Which Potency does the source give for `O=P(O)(O)C(O)(Cn1ccnc1)P(=O)(O)O` here?
Answer: inactive

Question: How did the Potency turn out when `COc1cc(OC)c(C(=O)CCCN2CCCC2)c(OC)c1` was run?
Answer: inactive

Question: With `Cc1nc2n(c(=O)c1CCN1CCC(c3noc4cc(F)ccc34)CC1)CCCC2` as the compound, how does the Potency read?
Answer: inactive
